PLK1 PBD block = qHTS for Inhibitors of PLK1-PDB (polo-like kinase 1 - polo-box domain): Primary Screen | Serine/threonine-protein kinase PLK1 (Homo sapiens), P53350 | Plk1 PBD binding of FITC phosphopeptide, fluorescence polarization | Potency, µM, for inactives: max response, negative = inhibition, hits mostly inhibitors | 2.8% of 360,000 active | AID 720504, 2013; further: series mostly up to about 57 µM; nearly all actives have a fitted effect of over 65% in size
ALDH1A1 block = qHTS Assay for Inhibitors of Aldehyde Dehydrogenase 1 (ALDH1A1); Aldehyde dehydrogenase 1A1 (Homo sapiens), P00352; Purified ALDH1A1, NADH fluorescence, propionaldehyde substrate; Potency, µM (highest dose often 75.3 µM), without a hit: top-dose activity, negative = inhibition, actives largely listed as inhibitors; 7.3% of 220,000 active; active means well fitted inhibition curve with a large enough effect, not every such curve was filed as active; inconclusive means small, poorly fitted or top-dose-only effect, or another doubt; inactive means no such curve, though single readings can be large or run the other way;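 further: plate controls were no enzyme wells and a reference inhibitor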
Target sequence (P00352 whole entry, looked up): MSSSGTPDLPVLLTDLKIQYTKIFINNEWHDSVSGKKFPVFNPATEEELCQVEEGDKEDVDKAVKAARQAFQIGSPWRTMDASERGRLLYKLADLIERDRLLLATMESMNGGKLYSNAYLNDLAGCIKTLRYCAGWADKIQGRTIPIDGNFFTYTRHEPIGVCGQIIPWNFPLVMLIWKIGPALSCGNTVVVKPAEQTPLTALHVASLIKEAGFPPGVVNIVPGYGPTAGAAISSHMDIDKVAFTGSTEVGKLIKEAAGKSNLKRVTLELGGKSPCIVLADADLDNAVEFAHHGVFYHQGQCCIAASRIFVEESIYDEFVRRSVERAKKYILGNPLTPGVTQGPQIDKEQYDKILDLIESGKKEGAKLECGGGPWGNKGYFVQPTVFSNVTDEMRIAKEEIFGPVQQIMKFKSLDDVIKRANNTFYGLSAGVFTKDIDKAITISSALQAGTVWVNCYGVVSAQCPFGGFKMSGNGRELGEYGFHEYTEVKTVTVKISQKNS
VP16 counter = VP16 counterscreen qHTS for inhibitors of ROR gamma transcriptional activity. Potency, µM (doses to about 53.6 µM), without a hit: top-dose activity, negative = inhibition, actives largely listed as inhibitors. Drosophila S2 Gal4-VP16 UAS-luciferase, luminescence, 20 h. 3.5% of 310,000 active;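 further: Gal4-VP16 expression switched on by copper sulfate through the metallothionein promoter; nearly all actives have a fitted effect of over 50% in size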
Sfp inh = qHTS Assay for Inhibitors of Bacillus subtilis Sfp phosphopantetheinyl transferase (PPTase); AID 1490, 2009; 3.5% of 310,000 active; Potency, µM, without a hit: largest response in the series, negative = inhibition, hits mostly inhibitors; Biochemical Sfp PPTase activity, qHTS;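 further: the enzyme is Sfp with the accession as filed and its product quenches rhodamine fluorescence; 0% = enzyme reaction without inhibitor and -100% = no enzyme wells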
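Step 1, compound plus 15 nM Sfp-PPTase, 15 min, room temperature. Step 2, add rhodamine-CoA (5 uM) and BHQ-2-YbbR (12.5 uM). Step 3, read 525/598 nm fluorescence at 0 and 30 min.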
RORg inh = qHTS for inhibitors of ROR gamma transcriptional activity | AID 2551, 2010 | Drosophila S2 Gal4-RORgamma UAS-luciferase reporter, 20 h | Nuclear receptor ROR-gamma (Mus musculus), P51450 | Potency, µM (titrated, usually from 53.6 µM), inactives show top-dose activity change, negative = inhibition, usual class: inhibitors | 5.4% of 310,000 active; further: nearly all actives have a fitted effect of over 60% in size
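ROR gamma transcriptional activity was tracked as Gal4-UAS luciferase output in stably transfected Drosophila Schneider cells, with compound added 1 hr before 700 uM copper sulfate induction and a 20 hr ambient-temperature incubation.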
* marks the source's active call; other numbers are inactive results; ? = inconclusive; . = not tested or not shown; [ ] = another dose, or the depositor's remark. The list is not random: actives were taken first. Their share in the collection is about 12%. Unless noted, the call rests on the fitted dose curve; in most records, active means well fitted curve in the direction sought with a large enough effect; inconclusive means small, poorly fitted or top-dose-only effect, or another doubt; inactive means no such curve, though single readings can be large; an effect the other way counts as inactive or inconclusive. Unless noted, on the % scale 0 is the no-effect control and ±100 the full control effect; potency means the concentration at half of the fitted maximal effect.

SMILES | PLK1 PBD block | ALDH1A1 block | VP16 counter | Sfp inh | RORg inh
Cc1ccc(S(=O)(=O)CCSc2nccn2C)cc1 | 1.9% | -12.1% | 4.3% | -4.5% | -5.7%
CCN(CC)C(=O)C1=C(C)N(Cc2ccccc2)C(=O)C(CC(=O)NCc2ccco2)C1 (stereo not given) | -2.4% | . | . | . | .
Cn1c(NN)nc2ccccc2c1=O | 3.5% | ? | 26.0% | 17.8µM* | ?
O=C(O)CN1C(=O)/C(=C/c2ccccc2Cl)Oc2ccccc21 | -7.2% | . | -6.6% | 18.6% | 4.1%
CCCCOc1ccc(-c2c(C#N)c(N)[nH]c(=S)c2C#N)cc1 | ? | . | -4.6% | -11.4% | ?
COc1ccccc1N(C)S(=O)(=O)c1ccc(C(=O)Nc2cc(OC)c(OC)c(OC)c2)cc1 | 4.1% | . | . | . | .
Cc1ccccc1C(=O)NC1CCN(Cc2nnnn2C2CCCC2)CC1 | -8.7% | -6.7% | -9.9% | 13.1% | -18.0%
O=C(Nc1ccc2c(c1)OCO2)c1cc(C2CCCCN2C(=O)CCCc2ccccc2)on1 (stereo not given) | 2.0% | . | . | . | .
CN(Cc1ccccc1)C(=O)c1[nH]cnc1C(=O)N[C@@H](CCCCNC(=O)OC(C)(C)C)C(=O)OC(C)(C)C | 2.5% | -9.1% | ? | 24.0% | 7.08µM*
CCc1cccc(NS(=O)(=O)c2ccc(-n3cccn3)cc2)c1 | 29.9µM* | . | -24.3% | 15.2% | ?
COc1ccc(C(C)=O)cc1CN(C)C | ? | 8.91µM* | 8.9% | -6.1% | -8.3%
Cc1ccc(S(=O)(=O)NCCC(=O)N2CCN(C/C=C/c3ccccc3)CC2)cc1 | -0.1% | . | . | . | .
Cc1ccc(NC(=S)/N=C(\N)Nc2nc(C)c3cc(C)ccc3n2)c(C)c1 | -7.8% | 12.4% | 7.08µM* | 5.0% | 7.94µM*
C=C/C1=C/Cc2ccccc2C(C[N+](=O)[O-])C(C(=O)OC)(C(=O)OC)C1 (stereo not given) | . | -8.3%[13.5 µM] | ? | ? | ?
CCOc1cc(C(=O)Nc2ccc(S(=O)(=O)NC3=NCCCCC3)cc2)cc(Br)c1OC | 1.8% | . | . | . | .
CCC(=O)N1CCCC(C(=O)Nc2nc3ccccc3[nH]2)CC1 (stereo not given) | -3.9% | . | . | . | .
COc1ccc(C(=O)c2ccc(C)cc2)c(O)c1 | . | . | -7.2% | 7.0% | 21.8%
COc1ccccc1N1CCN(/N=C/c2cc([N+](=O)[O-])ccc2Cl)CC1 | 2.5% | 22.4µM* | -8.4% | 11.2% | 74.4%
COc1ccc(OC)c(-n2c(-c3cnccn3)n[nH]c2=S)c1 | 1.5% | ? | -4.0% | -20.3% | -30.6%
O=Cc1sc(N2CCOCC2)nc1-c1ccccc1 | . | 8.91µM* | 4.0% | ? | 10.1%
COc1ccc(N2C(=S)NC3N2C(=S)NC3(C)c2ccccc2)cc1 (stereo not given) | -12.5% | 25.1µM* | -13.7% | ? | -7.4%
C/C(=N/NC(=O)c1cnccn1)c1ccncc1 | -16.1% | 8.1% | 6.0% | -5.1% | 1.7%
Cc1onc(-c2ccccc2)c1C(=O)Oc1cccnc1 | -8.8% | -7.0% | -5.6% | 8.6% | 7.94µM*
CCOc1cc(C(=O)Nc2cc(C)on2)cc(OCC)c1OCC | -5.4% | 10.6% | 0.8% | 18.0% | 2.24µM*
CCOc1cc(NC(=S)NCc2ccccc2)c(OCC)cc1NC(=O)C(C)C | -6.2% | . | ? | 12.6% | ?
SMILES | PLK1 PBD block | ALDH1A1 block | VP16 counter | Sfp inh | RORg inh
CN(C)CCCN1c2ccccc2C(C)(C)c2ccccc21 | . | -7.6%[13.5 µM] | 6.1% | 0.7% | 2.1%[10 µM]
Cc1cc2c(c(=O)n1Cc1ccccn1)C(c1ccc3c(c1)OCO3)C(C#N)=C(N)O2 (stereo not given) | -3.6% | 12.6µM* | 1.8% | 13.5% | 0.1%
CC1CCCC(C)N1C(=O)COC(=O)CNS(=O)(=O)c1ccc2ccccc2c1 (stereo not given) | 3.2% | . | . | . | .
Cc1[nH]n(-c2ccccc2)c(=O)c1C(C[N+](=O)[O-])c1ccc(Cl)cc1 (stereo not given) | 11.9µM* | 20µM* | ? | -5.7% | -11.3%
O=C(CC1SC2=NCCN2C1=O)Nc1ccc(Cl)cc1 (stereo not given) | -5.3% | 7.3% | 2.3% | 15.3% | -17.8%
Cn1c(CSCc2ccc(Cl)c(Cl)c2)n[nH]c1=S | -9.8% | -11.2% | 3.98µM* | -18.9% | 5.62µM*
COc1nn(CC(=O)N2N=C(C)CC2(O)C(F)(F)F)cc1[N+](=O)[O-] (stereo not given) | -1.5% | -2.1% | -1.1% | 4.8% | 3.16µM*
CNc1ccc2ncc(-c3cccc(C(=O)N(C)C)c3)n2n1 | -13.1% | . | . | . | .
CC(C)(C)OC(=O)NCCCC[C@H](NC(=O)c1[nH]cnc1C(=O)N[C@@H](Cc1ccccc1)C(=O)OC(C)(C)C)C(=O)OC(C)(C)C | -2.4% | . | ? | 35.8% | 7.94µM*
OC[C@@H]1CN(Cc2ccc3c(c2)OCO3)C[C@H](n2cnc3c(N4CCOCC4)ncnc32)O1 | 2.3% | . | . | . | .
COc1ccc(O)c(/C=N\NC(=O)CCn2nnc3ccccc32)c1 | -7.2% | ? | 2.82µM* | 7.5% | 8.91µM*
COc1cccc(NC(=O)CSc2ccccn2)c1 | -0.6% | 20µM* | -1.0% | 7.0% | 23.9%
CCCCC1C(=O)N(c2ccccc2)N(c2ccc(O)cc2)C1=O (stereo not given) | 23.8µM* | ? | 5.62µM* | -21.7% | 4.47µM*
CCC(C)N(C(=O)c1csnn1)C(C(=O)NC1CCCC1)c1ccccc1F (stereo not given) | -1.0% | . | 3.2% | 1.9% | -14.4%
CN(C)c1ccc(C=NCC2(O)CCOC(C)(C)C2)cc1 (stereo not given) | 0.1% | 0.447µM* | -1.1% | -1.6% | 32.3%
CCOC(=O)c1cc2c(nc1N)CCCC2 | -14.7% | . | -15.6% | -11.3% | -15.4%
COc1ccc(/C=C/C(=O)OCC(=O)Nc2ccc(N3CCOCC3)cc2)cc1 | -16.2% | 4.1% | 2.4% | -9.8% | -8.2%
CCc1ccc(N2C(=O)C(Cl)=C(N3CCCCCC3)C2=O)cc1 | 0.4% | . | 24.0% | -1.6% | ?
NC(=S)Nc1ccc(Oc2ccc(NC(N)=S)cc2)cc1 | -11.3% | 28.2µM* | -0.9% | -11.0% | 10.4%
Cc1ccc(S(=O)(=O)NCC(=O)NCc2ccncc2)cc1 | -4.0% | 7.1% | -11.2% | -6.0% | 5.1%
Cn1nnnc1SCc1cc(=O)n2ccsc2n1 | -0.6% | 0.3% | 1.9% | 10.7% | -12.4%
CCN(C(=O)CSc1nc2cc(Cl)ccc2c(=O)n1CC(C)C)C1CCS(=O)(=O)C1 (stereo not given) | -11.9% | . | . | . | .
Cc1ccccc1-c1nccc(NCCN2CCOCC2)n1 | . | 31.6µM* | 5.4% | ? | 1.7%

Bioassay records: PubChem BioAssay, National Center for Advancing Translational Sciences (NCATS)
